# Experimental data reported in PubChem BioAssay (NCATS).
# Results filed as inconclusive are left out. A number with no mark means an inactive call. The source made the active and inactive calls. Calls follow the shape of the dose curve; as a rule, active = well fitted inhibition curve with a large enough effect; inconclusive = small, poorly fitted or top-dose-only effect; inactive = flat fitted curve, though single readings scatter.
# Columns and labels:
# Test in all cases: Cytotoxic Profiling of Annotated Libraries Using Quantitative High-Throughput Screening (AID 1296008); also: nearly all actives have a fitted effect of over 60% in size
# Conditions in all cases: Five cell lines viability, CellTiter-Glo ATP luminescence, 48-72 h; max response: active compounds read low
# CRL-7250 = system: CRL-7250
# Procedure, shortened: (§1)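 Compounds were pin-transferred onto cells and incubated 48 or 72 hr at 37 degree Celsius, 95% humidity. CellTiter-Glo was added, plates sat 10 min at room temperature, then ATP-coupled luminescence was imaged as the viability read-out.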
# HaCat = system: HaCat
# Procedure, shortened: as §1
# KB-3-1 = system: KB-3-1
# Procedure, shortened: as §1
# NIH3T3 = system: NIH3T3
# Procedure, shortened: as §1
# % is scaled to controls: 0 for no effect and ±100 for the full control effect; potency is read from the fitted curve at half-maximal effect.
compound,measurement,setting,value
CCCCOC(=O)NS(=O)(=O)c1sc(CC(C)C)cc1-c1ccc(Cn2ccnc2)cc1,max response,CRL-7250,-0.539%
same,max response,HaCat,-26.5%
same,max response,KB-3-1,-13.1%
same,outcome,NIH3T3,inactive
C[C@H]1CO[C@@H]2Cn3cc(C(=O)NCc4ccc(F)cc4F)c(=O)c(O)c3C(=O)N12,max response,CRL-7250,-9.56%
same,max response,HaCat,1.95%
same,max response,KB-3-1,-18.7%
same,max response,NIH3T3,2.62%
Cc1c(C(=O)NCc2cccnc2)nn(-c2ccc(Cl)cc2Cl)c1-c1ccc(Cl)cc1,outcome,CRL-7250,inactive
same,max response,HaCat,-13.1%
same,max response,KB-3-1,-24%
same,max response,NIH3T3,-4.76%
Cn1nc(C(C)(C)C)cc1C(=O)N[C@@H](Cc1cccc(Cl)c1)C(=O)NCC#N,outcome,CRL-7250,inactive
same,max response,HaCat,-0.262%
same,max response,KB-3-1,0.545%
same,outcome,NIH3T3,inactive
CCC[C@H](N[C@H]1CCc2cc(F)cc(F)c2C1)C(=O)Nc1cn(C(C)(C)CNCC(C)(C)C)cn1,max response,CRL-7250,4.72%
same,max response,HaCat,-2.54%
same,max response,KB-3-1,-17.7%
same,max response,NIH3T3,-10.9%
CC(C)c1noc(C2CCN(c3ncnc(Nc4ccc(S(C)(=O)=O)cc4F)c3[N+](=O)[O-])CC2)n1,max response,CRL-7250,-0.282%
same,max response,HaCat,1.98%
same,max response,KB-3-1,-4.1%
same,max response,NIH3T3,-23.4%
Nc1nc2c(s1)CCN(Cc1ccc(Cl)cc1)CC2,outcome,CRL-7250,inactive
same,max response,HaCat,-24.3%
same,max response,KB-3-1,6.96%
same,max response,NIH3T3,0.621%
CCC(C)C(=O)OC12C(OC(C)=O)C(C)C3(O)C(C=C(CO)CC4(O)C(=O)C(C)=CC43)C1C2(C)C (configuration not stated),max response,CRL-7250,-7.79%
same,max response,HaCat,-11.4%
same,outcome,KB-3-1,inactive
same,outcome,NIH3T3,inactive
O=C(c1ccccn1)N(Cc1cccs1)C1(C(=O)NC2CCCCC2)CCCCC1,max response,CRL-7250,-5.83%
same,max response,HaCat,-24.4%
same,max response,KB-3-1,7.82%
same,outcome,NIH3T3,inactive
CC(=O)O[C@@H]1[C@@H](O)[C@H](O[C@@H]2[C@@H](O)[C@@H](O)[C@H](O[C@H]3[C@H](O[C@H]4[C@H](O[C@H]5CC[C@@]6(C)C(CC[C@]7(C)C6CC=C6[C@@H]8CC(C)(C)CC[C@]8(C(=O)O)CC[C@]67C)[C@]5(C)CO)O[C@H](CO)[C@@H](O)[C@@H]4O)OC[C@@H](O)[C@@H]3O)O[C@H]2C)OC[C@H]1O (some centres not stated),max response,CRL-7250,-25.8%
same,max response,HaCat,3.54%
same,max response,KB-3-1,9.51%
same,max response,NIH3T3,3.03%
CO[C@@H]1[C@H](O)CCC2(CO2)[C@H]1[C@@]1(C)O[C@@H]1CC=C(C)C (some centres not stated),max response,CRL-7250,-6.79%
same,max response,HaCat,-1.46%
same,outcome,KB-3-1,inactive
same,max response,NIH3T3,-13.7%
Cc1cc(F)ccc1-c1nc(NCCN=C(N)NC#N)nc2c1ccc(=O)n2-c1c(F)cccc1F,max response,CRL-7250,1.44%
same,max response,HaCat,4.96%
same,max response,KB-3-1,0.209%
same,max response,NIH3T3,4.3%
CNC(=O)c1ccc2c(c1)CCO[C@H]2CCN1CCN(c2ccc(OC)cc2)CC1,max response,CRL-7250,1.26%
same,max response,HaCat,-0.835%
same,max response,KB-3-1,-8.62%
same,max response,NIH3T3,2.66%
CC(=O)OC1C(OC(=O)c2ccccc2)C2C(C)(C)CCC(OC(C)=O)C2(C)C23CCC(C)(C2)C(=O)CC13 (configuration not stated),outcome,CRL-7250,inactive
same,max response,HaCat,-16.6%
same,max response,KB-3-1,6.15%
same,outcome,NIH3T3,inactive
COc1ccc(N2CCN(C(=O)c3cc4c(s3)-c3ccccc3S(=O)(=O)C4)CC2)cc1,max response,CRL-7250,4.26%
same,max response,HaCat,2.45%
same,max response,KB-3-1,-19.5%
same,max response,NIH3T3,-22%
CC[C@@H]1C[C@]1(NC(=O)[C@@H]1C[C@@H]2CN1C(=O)[C@H](C(C)(C)C)NC(=O)OCC(C)(C)CCCCc1cccc3c1CN(C3)C(=O)O2)C(=O)NS(=O)(=O)C1CC1,max response,CRL-7250,-9.24%
same,max response,HaCat,-6.71%
same,max response,KB-3-1,-19.5%
same,outcome,NIH3T3,inactive
C=C(COC(=O)C(O)C(O)CN)C12OC1C1(C)C(=CC2=O)C(O)C(O)CC1C (configuration not stated),max response,CRL-7250,-7.2%
same,max response,HaCat,0.561%
same,outcome,KB-3-1,inactive
same,outcome,NIH3T3,inactive
CN(C)c1ccnc2sc3c(=O)n(N4CCCCCC4)cnc3c12,max response,CRL-7250,-8.13%
same,max response,HaCat,1.16%
same,max response,KB-3-1,7%
same,max response,NIH3T3,4.09%
COCCCNC(=O)c1ccc(Cn2c(=O)c3ccccc3n(Cc3ccc(C(C)C)cc3)c2=O)cc1,max response,CRL-7250,-3.32%
same,max response,HaCat,1.44%
same,outcome,KB-3-1,inactive
same,max response,NIH3T3,4.09%
O=C(N[C@H]1CCN(C(=O)c2cc(C(F)(F)F)cc(C(F)(F)F)c2)[C@H](Cc2ccc(Cl)cc2)C1)c1ccnc2ccccc12,max response,CRL-7250,0.275%
same,max response,HaCat,-2.45%
same,max response,KB-3-1,-7.03%
same,outcome,NIH3T3,inactive
CC1(C=O)CCCC2(C)C1CCC13CC(CO)C(CCC12)C3 (configuration not stated),outcome,CRL-7250,inactive
same,max response,HaCat,3.29%
same,max response,KB-3-1,7.38%
same,max response,NIH3T3,-4.47%
C=CC(C)(O)CC[C@@H]1[C@@]2(C)CCCC(C)(C)C2CC[C@@]1(C)O (some centres not stated),max response,CRL-7250,-17.3%
same,max response,HaCat,-28.7%
same,max response,KB-3-1,-9.76%
same,max response,NIH3T3,-17%
C=C1C(=O)OC[C@@H]1C/C=C(\C)CC1CC(C)C(=O)O1 (some centres not stated),max response,CRL-7250,-16.8%
same,max response,HaCat,2.44%
same,outcome,KB-3-1,inactive
same,max response,NIH3T3,-3.27%
C=CC(C)(O)CC/C=C(/C)COC(=O)C(C)C1CCC(C)(C=C)O1 (configuration not stated),max response,CRL-7250,-27%
same,max response,HaCat,3.72%
same,max response,KB-3-1,8.61%
same,max response,NIH3T3,0.167%
C[C@H](Nc1cc2c(-c3ccc4c(c3)OCO4)noc2cn1)c1ccccc1,max response,CRL-7250,3%
same,max response,HaCat,-9.56%
same,outcome,KB-3-1,inactive
same,max response,NIH3T3,-4.93%
NS(=O)(=O)c1ccc(N2CCN(CC[C@@H]3OCCc4ccccc43)CC2)cc1,max response,CRL-7250,-8.79%
same,max response,HaCat,-12.7%
same,max response,KB-3-1,-10.3%
same,max response,NIH3T3,-0.981%
C[C@@H]1C[C@H](C)CN(CCC(=O)Nc2ccc(Br)cc2)C1,max response,CRL-7250,-5.34%
same,max response,HaCat,-4.42%
same,max response,KB-3-1,-13.7%
same,max response,NIH3T3,-17.9%
O=C(N[C@H](Cc1cscn1)C(=O)N[C@@H](CC1CCCCC1)[C@@H](O)[C@@H](O)C1CC1)c1nc2ccccc2[nH]1,max response,CRL-7250,0.844%
same,max response,HaCat,-14.3%
same,max response,KB-3-1,-12.2%
same,max response,NIH3T3,-17.1%
CC(C)C(C)C(O)C1CC23CC(=O)C4(O)C(=C2CCC3C1C)C=CC1(O)CC(O)CCC14C (configuration not stated),max response,CRL-7250,-22.9%
same,max response,HaCat,2.09%
same,max response,KB-3-1,5.36%
same,max response,NIH3T3,-0.33%
CNS(=O)(=O)c1ccccc1Nc1nc(Nc2ccc(N3CCN(C)CC3)cc2OC)ncc1Br,Potency,CRL-7250,1.64 µM (active)
same,Potency,HaCat,3.26 µM (active)
same,Potency,KB-3-1,4.61 µM (active)
same,Potency,NIH3T3,1.46 µM (active)
COc1cc2c(cc1O)C1(Cc3ccc4c(c3C1O)OCO4)[N+](C)([O-])CC2 (configuration not stated),outcome,CRL-7250,inactive
same,max response,HaCat,-20.1%
same,outcome,KB-3-1,inactive
same,max response,NIH3T3,-2.31%
O=C(C(Cc1cccc(C(F)(F)F)c1)NS(=O)(=O)c1cc(F)c2c(c1)CCNC2)N1CCCC1 (configuration not stated),max response,CRL-7250,-1.14%
same,max response,HaCat,-1.4%
same,max response,KB-3-1,-6.26%
same,max response,NIH3T3,1.31%
C[C@@H](O[C@H]1OCCN(Cc2nn(P(=O)(O)O)c(=O)[nH]2)[C@H]1c1ccc(F)cc1)c1cc(C(F)(F)F)cc(C(F)(F)F)c1,max response,CRL-7250,0.664%
same,max response,HaCat,-1.44%
same,max response,KB-3-1,6.69%
same,max response,NIH3T3,-9.38%
CO[C@H]1O[C@@H]2O[C@@]3(C)CCC4[C@H](C)CCC([C@H]1C)[C@]42OO3 (some centres not stated),outcome,CRL-7250,inactive
same,max response,HaCat,-12.1%
same,outcome,KB-3-1,inactive
same,outcome,NIH3T3,inactive
CC1OC(OC2C(O)COC(O[C@@H]3[C@@H](O)[C@@H](O)[C@H](OC4C(OC(=O)[C@]56CCC(C)(C)CC5C5=CCC7[C@@]8(C)C[C@H](O)[C@H](OC9OC(CO)C(O)C(O)C9O)[C@@](C)(CO)C8[C@H](O)C[C@@]7(C)[C@]5(C)CC6)OCC(O)C4O)O[C@H]3C)C2O)C(O)C(O)C1O (some centres not stated),max response,CRL-7250,-12.5%
same,max response,HaCat,0.653%
same,max response,KB-3-1,8.32%
same,max response,NIH3T3,2.11%
Fc1ccc(-c2nc(-c3ccccc3F)[nH]c2-c2ccncc2)cc1,max response,CRL-7250,3.37%
same,max response,HaCat,4.02%
same,outcome,KB-3-1,inactive
same,max response,NIH3T3,4.47%
O=C(NCc1ccccc1-c1ccccc1C(=O)NCCc1ccccn1)OCc1ccccc1,max response,CRL-7250,2.09%
same,max response,HaCat,-7.21%
same,max response,KB-3-1,8.57%
same,max response,NIH3T3,0.337%
C[C@@H]1C[C@H]2O[C@@]3(O[C@@H]2C(C)(C)O)C(O)[C@@]2(C)C4CCC5C(C)(C)[C@@H](O[C@H]6OC[C@H](O)[C@@H](O)[C@@H]6O)CC[C@@]56C[C@@]46CC[C@]2(C)C13 (some centres not stated),max response,CRL-7250,1.57%
same,max response,HaCat,-16.2%
same,max response,KB-3-1,-6.46%
same,max response,NIH3T3,-0.0399%
C=C1CCN([C@H](C)[C@](O)(Cn2cncn2)c2ccc(F)cc2F)CC1,max response,CRL-7250,-7.35%
same,max response,HaCat,-11.9%
same,max response,KB-3-1,-0.073%
same,outcome,NIH3T3,inactive
COc1ccc(NC(=O)C2C[C@H](C)CC[C@H]2C(C)C)cc1 (some centres not stated),outcome,CRL-7250,inactive
same,max response,HaCat,-2.17%
same,outcome,KB-3-1,inactive
same,max response,NIH3T3,-6.73%
COc1c2c(c(C)c3c1C(=O)OC3)O[C@@]1(C)C[C@@H](OC(C)=O)[C@]34O[C@](OC)(CC[C@]3(C)[C@H]1C2)OC4(C)C,max response,CRL-7250,-3.21%
same,max response,HaCat,-9.22%
same,max response,KB-3-1,1.98%
same,max response,NIH3T3,4.28%
CC(=O)NCc1cccc(OC[C@@H](O)CNCCc2ccc(NS(=O)(=O)c3ccccc3)cc2)c1,max response,CRL-7250,-6.68%
same,max response,HaCat,-3.13%
same,max response,KB-3-1,-5.62%
same,outcome,NIH3T3,inactive
COCCN(C(=O)c1cc(OC)c(OC)c(OC)c1)c1nc(-c2ccccc2)cs1,max response,CRL-7250,-0.0444%
same,max response,HaCat,0.0568%
same,max response,KB-3-1,5.9%
same,max response,NIH3T3,3.38%
